# Screening data deposited in PubChem BioAssay by several laboratories.
# Myeloid diff 2 = compounds promoting myeloid differentiation; 360,000 compounds, 1% hits; calls only at 10 µM; AID 624256; ER-HoxA9 myeloid progenitors, lysozyme-GFP differentiation, flow cytometry;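 active means normalized GFP-positive differentiation at or above the plate's own cutoff, the solvent-only control mean plus 3 SD; inconclusive means no clear call, values can overlap the other calls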;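 further: cells exposed to compound for four days before flow analysis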
# TPT1 inh = C. albicans TPT1 enzyme inhibition | recombinant caTPT1, FP RNA substrate dephosphorylation | inhibition, % at 5 µM | 300,000 compounds, 0.81% hits | AID 1962;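 active means inhibition above the mean of all tested compounds plus 3 SD, set per screening campaign, cut at about 24% in these data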;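 further: plate controls were DMSO alone for no effect and ferristatin control at 100 nM for full effect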
# Rpn11 inh = Rpn11 (human) deubiquitinase inhibition. O00487. human 26S proteasome, Ub4-pepOG fluorescence polarization; 20S core pre-blocked with epoxomicin. inhibition, % at 20 µM. 360,000 compounds, 0.59% hits. AID 588493;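 active means inhibition at 20 µM, scaled to each plate's controls, above about 33%, limit read from the data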
# HNF4A DNA FP = change in binding of human HNF4 alpha to DNA; activity change, % at 10 µM; HNF4a-FITC DNA binding, fluorescence polarization, 1 h; P41235; AID 1224865; 360,000 compounds, 0.3% hits; in the data active means activity change above about 30%, passing the limit was not always enough
# Rpn11 inh conf = Rpn11 inhibition confirmation, single concentration; purified human 26S proteasome, Ub4-pepOG fluorescence polarization; proteasome pretreated with epoxomicin; shares compounds with Rpn11 inh; AID 602318; 1,900 compounds, 29% hits; inhibition, % at 20 µM
# MMP-2 inh = counter-screen for RPN11 inhibitors: inhibition of human MMP-2. shares compounds with Rpn11 inh. recombinant MMP-2, FRET peptide cleavage fluorescence. inhibition, % at 20 µM. 1,900 compounds, 4% hits;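 further: human MMP-2 activated beforehand with APMA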
# Target sequence (P08253 whole entry, looked up): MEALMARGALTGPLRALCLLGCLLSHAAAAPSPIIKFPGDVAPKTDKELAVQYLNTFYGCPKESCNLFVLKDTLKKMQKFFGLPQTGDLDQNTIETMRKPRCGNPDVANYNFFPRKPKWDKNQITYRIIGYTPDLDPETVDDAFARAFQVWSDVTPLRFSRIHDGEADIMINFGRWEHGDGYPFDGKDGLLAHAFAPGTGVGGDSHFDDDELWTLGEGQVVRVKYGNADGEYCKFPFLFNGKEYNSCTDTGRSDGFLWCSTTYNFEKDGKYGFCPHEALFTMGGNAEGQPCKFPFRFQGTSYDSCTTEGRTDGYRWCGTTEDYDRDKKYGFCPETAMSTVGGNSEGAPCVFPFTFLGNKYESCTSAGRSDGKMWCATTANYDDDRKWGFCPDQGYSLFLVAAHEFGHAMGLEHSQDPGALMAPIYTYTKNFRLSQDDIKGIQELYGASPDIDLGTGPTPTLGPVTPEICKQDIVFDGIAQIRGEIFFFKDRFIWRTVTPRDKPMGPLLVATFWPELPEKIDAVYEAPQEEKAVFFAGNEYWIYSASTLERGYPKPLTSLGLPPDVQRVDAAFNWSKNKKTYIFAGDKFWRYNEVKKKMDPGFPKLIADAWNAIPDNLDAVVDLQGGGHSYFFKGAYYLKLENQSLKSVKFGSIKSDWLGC
# Thrombin inh = thrombin (bovine) inhibition counter-screen. shares compounds with Rpn11 inh. bovine thrombin cleavage of Ub4-pepOG, fluorescence polarization. inhibition, % at 20 µM. 1,900 compounds, 13% hits. AID 602333;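 active means mean inhibition at least 40% at 20 µM, or signal 3 deviations below plate average, so some actives read negative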;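 further: plate controls were thrombin with DMSO for no effect and buffer wells lacking thrombin for full effect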
# * marks the source's active call; other numbers are inactive results; i = inactive; ? = inconclusive; . = not tested or not shown; + = active, no number. Compounds with a hit are over-represented: about 2.1% of the library has one in this group of screens. Unless noted, no stated cut-off is given here; in the data, active means inhibition above about 40%; inactive means the rest.
SMILES,Myeloid diff 2,TPT1 inh,Rpn11 inh,HNF4A DNA FP,Rpn11 inh conf,MMP-2 inh,Thrombin inh
CCN1C(=O)c2cccc3c(NC(=O)c4ccc(S(=O)(=O)N5CCOCC5)cc4)ccc1c23,i,5,75*,-7,5,-16,-1
CCOC(=O)CCCCCC(=O)Nc1ccc2c(c1)C(=O)N([C@H](C)CO)C[C@@H](C)[C@@H](CN(C)C(=O)CCC(F)(F)F)OCCCC[C@H](C)O2,i,.,-1,0,.,.,.
Cc1cc2c(=O)n(Cc3ccco3)c(SCC(=O)c3ccc(Cl)s3)nc2s1,?,2,40*,-3,-10,-46,-6
O=C(O)c1cc(-c2ccc(/C=N/Nc3ccc([N+](=O)[O-])cn3)o2)ccc1Cl,i,.,76*,3,1,-15,22
O=C(O)CCCCCN1C(=O)/C(=C/c2cn(-c3ccccc3)nc2-c2cccs2)SC1=S,i,.,51*,-4,84*,-18,48*
C#CCOc1c(Cl)cc(/C=C2/C(=O)ON=C2C)cc1OC,i,0,-2,4,.,.,.
COc1cccc(OC)c1C(=O)NC(=S)Nc1ccc2c(c1)Cc1ccccc1-2,i,0,+,-2,-7,36,-9
CC(=O)Nc1ccc(N=Cc2c(O)c3ccccc3oc2=O)cc1,i,.,3,5,.,.,.
Cn1cnnc1SCC(=O)Nc1sc2c(c1C(N)=O)CCC2,i,24,41*,-19,40,24,12
CN(C)c1cc[n+](CC(=O)c2ccc(-c3ccccc3)cc2)cc1,i,0,-2,1,.,.,.
O=C1c2ccccc2C(=O)c2c(NCc3cccnc3)cccc21,i,-2,2,5,.,.,.
CC(NC(=S)NCCN1CCOCC1)C12CC3CC(CC(C3)C1)C2 (stereo not given),i,3,-5,-1,.,.,.
COc1cc(CC(=O)N(C)CC(=O)Nc2ccc(Cl)c(C(F)(F)F)c2)cc(OC)c1OC,i,-2,2,1,.,.,.
COCCCNC(=O)C(Cc1ccccc1)NS(=O)(=O)c1ccc2c(c1)c(=O)n(C)c(=O)n2C (stereo not given),i,0,-4,-2,.,.,.
O=C1CS(=O)(=O)N(Cc2ccc(F)cc2)c2ccccc21,i,.,66*,1,-2,-22,-6
O=C(CCNS(=O)(=O)c1cccs1)NCc1cccs1,i,-1,110*,-2,1,-8,-5
O=C(Nc1ccccc1-c1nc2ccccc2s1)C1=COCCO1,i,-2,62*,-5,4,10,-12
O=C(C[C@H]1C/C=C\CC[C@@H](Cc2ccc(F)cc2)C(=O)OC[C@H]2CCCN2C1=O)N[C@@H](CO)Cc1ccccc1,i,.,-2,-2,.,.,.
CCc1cc(CNC(=O)C2CCC(=O)N(CCc3ccc(OC)cc3)C2)on1 (stereo not given),i,3,85*,39*,-14,-58,-12
O=c1c(NCCc2ccc(Cl)cc2)c(-c2ccccc2)c1=O,i,17,5,8,.,.,.
O=C1C(=Cc2cn(-c3ccccc3)nc2-c2ccc(OCc3ccccc3F)cc2)SC(=S)N1CCS(=O)(=O)O,i,.,83*,-49,103*,58*,163*
COc1ccc(CCc2nnc(CCC(=O)NCc3cc(C(C)C)no3)o2)cc1,i,2,-8,4,.,.,.
CC(C)Nc1nnc(SC(C)C(=O)Nc2ccc(Cl)cn2)s1 (stereo not given),i,-4,-1,-2,.,.,.
CC(=O)c1c(C)[nH]c(C(=O)OCC(=O)N2CCc3ccccc3C2)c1C,i,.,-4,1,.,.,.
COc1cccc(N(C(=O)c2cccs2)c2nc3ccccc3s2)c1,i,-5,111*,2,-15,13,14
SMILES,Myeloid diff 2,TPT1 inh,Rpn11 inh,HNF4A DNA FP,Rpn11 inh conf,MMP-2 inh,Thrombin inh
O=C(CSc1nnc(SCc2ccc(Cl)cc2)s1)N/N=C/c1c[nH]c2ccccc12,i,-1,125*,112*,68*,20,-3
O=C1C2C3CC(C2C(=O)N1c1cccc(Cl)c1)[C@H](O)C3O (stereo not given in full),i,-6,-8,0,.,.,.
COc1cccc(/C=N/NC(=O)c2[nH]c(C)c(C(=O)N/N=C/c3cccc(OC)c3)c2C)c1,i,2,57*,-1,45*,-2,2
COc1ccc(/C=C2/SC(=S)N(Cc3ccccc3)C2=O)cc1O,i,.,-5,4,.,.,.
COc1ccc2nc(C)cc(Sc3nc4ccccc4s3)c2c1,?,-2,8,-2,.,.,.
O=C(Nc1nc(-c2cccs2)c(-c2cccs2)s1)C1CCCC1,i,.,14,3,.,.,.
CC(=O)NC1=NC(=O)/C(=C/c2cc(C)n(-c3cccc(C(=O)O)c3)c2C)S1,i,.,136*,49*,+,40*,136*
COc1ccc(S(=O)(=O)NCc2cccnc2)cc1,i,5,-3,1,.,.,.
COc1cccc(N2CC(C(=O)Nc3nnc(SCCN4CCOCC4)s3)CC2=O)c1 (stereo not given),i,0,52*,-1,7,-19,13
CCCN(CC(=O)Nc1ccccc1C)C(=O)c1ccc2c(c1)S(=O)(=O)N=C1CCCCCN12,i,.,-5,0,.,.,.
Cc1sc2ncnc(Sc3nnnn3-c3ccc(Cl)cc3)c2c1C,i,-2,5,0,.,.,.
Cc1cc(C)c2c(n1)sc1c(O)cc(=O)[nH]c12,i,2,15,-3,.,.,.
O=C1C(=Cc2cn(-c3ccccc3)nc2-c2ccc(OCc3ccc(Cl)cc3)cc2)SC(=S)N1CCS(=O)(=O)O,i,.,116*,-59,104*,65*,183*
CN1C(C)(C)CC(=NO)CC1(C)C,i,.,2,3,.,.,.
COC(=O)Cn1c(=NC(=O)c2nc3ccccc3s2)sc2cc(S(N)(=O)=O)ccc21,i,2,47*,0,-6,19,-9
Cn1c(=O)oc2cc(S(=O)(=O)N3CCN(c4ccccc4F)CC3)ccc21,?,7,48*,8,71*,-35,16
COc1ccc(Br)cc1/C=c1\sc2nc(-c3ccco3)nn2c1=O,i,23,91*,-28,17,2,10
CC(=O)c1cccc(NC(=O)C2CC(=O)N(c3cccc(C)c3C)C2)c1 (stereo not given),i,0,93*,-1,-9,-27,-7
O=C(N/N=C/c1cc(Cl)cc([N+](=O)[O-])c1O)c1ccccc1NS(=O)(=O)c1cccs1,i,1,41*,9,129*,-20,-1
CCc1ccc2[nH]c(=O)c(CN(Cc3ccccc3OC)Cc3nnnn3Cc3ccco3)cc2c1,i,18,45*,8,-7,-20,-2
CC(=O)C1=C(O)CC(C)(C)CC1=NCc1nc2ccccc2[nH]1,i,-1,2,4,.,.,.
O=C1c2cccc3cccc(c23)C(=O)N1c1ccc2ncccc2c1,i,5,136*,-4,41*,37,-8
CCOC(=O)c1ccc(-n2cccc2/C=C2\NC(=O)NC2=O)cc1,?,.,46*,4,4,-73,-14
